In all, about 5,500 compounds went through this assay and about 2,000 (36%) were called active. Roughly 18% stayed inconclusive and do not appear here. Rule as the data show it: active = normalized growth mostly below about 0.91 (no sharp cut-off); inconclusive = no clear call, values can overlap the other calls; inactive = mostly above about 0.92. The list shows a part of the results.
Assay: chemical genetic growth profiling, strain panel (AID 1159580);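 also: tested at 20 µM; growth read once vehicle control cultures reached saturation at 30 °C; 1 = growth at the plate median or of vehicle wells; lower values mean less growth of the strain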
Settings: growth OD

Measured: normalized growth

CCCCOc1ccc(C(=O)CCN2CCCCC2)cc1
inactive: S. cerevisiae deletion strains, locus YKL009W, strain mrt4, active compounds read low 0.902 | S. cerevisiae deletion strains, locus YKL068W, active compounds read low 0.994 | S. cerevisiae deletion strains, locus YKL085W, strain MDH1 (second series), active compounds read low 0.973 | S. cerevisiae deletion strains, locus YKL085W, strain MDH1, active compounds read low 0.973 | S. cerevisiae deletion strains, locus YKL160W, strain elf1, active compounds read low 0.918 | S. cerevisiae deletion strains, locus YKR026C, strain gcn3, active compounds read low 0.996 | S. cerevisiae deletion strains, locus YKR091W, strain srl3, active compounds read low 0.999 | S. cerevisiae deletion strains, locus YLL026W, active compounds read low 0.948 | S. cerevisiae deletion strains, locus YLL041C, strain sdh2, active compounds read low 0.981 | S. cerevisiae deletion strains, locus YLR113W, strain HOG1, active compounds read low 1.03 | S. cerevisiae deletion strains, locus YLR221C, strain rsa3, active compounds read low 0.952 | S. cerevisiae deletion strains, locus YLR258W, strain gsy2, active compounds read low 0.95 | S. cerevisiae deletion strains, locus YLR342W, strain FKS1, active compounds read low 0.985 | S. cerevisiae deletion strains, locus YLR357W, strain rsc2, active compounds read low 1.03 | S. cerevisiae deletion strains, locus YLR384C, strain iki3, active compounds read low 0.976 | S. cerevisiae deletion strains, locus YML120C, strain ndi1, active compounds read low 0.973 | S. cerevisiae deletion strains, locus YMR125W, strain sto1, active compounds read low 0.927 | S. cerevisiae deletion strains, locus YMR129W, active compounds read low 0.99 | S. cerevisiae deletion strains, locus YMR231W, strain pep5, active compounds read low 0.972 | S. cerevisiae deletion strains, locus YMR263W, strain SAP30, active compounds read low 0.916 | S. cerevisiae deletion strains, locus YMR307W, strain GAS1, active compounds read low 0.727 | S. cerevisiae deletion strains, locus YNL209W, strain ssb2, active compounds read low 0.981 | S. cerevisiae deletion strains, locus YNL250W, strain rad50, active compounds read low 0.986 | S. cerevisiae deletion strains, locus YNL271C, strain bni1, active compounds read low 0.94 | S. cerevisiae deletion strains, locus YNL298W, strain CLA4, active compounds read low 0.96 | S. cerevisiae deletion strains, locus YNL322C, strain KRE1 (second series), active compounds read low 1.03 | S. cerevisiae deletion strains, locus YOL012C, strain htz1 0.354 | S. cerevisiae deletion strains, locus YOL147C, strain pex11, active compounds read low 0.965 | S. cerevisiae deletion strains, locus YOR070C, strain gyp1, active compounds read low 0.938 | S. cerevisiae deletion strains, locus YOR080W, strain dia2, active compounds read low 0.975 | S. cerevisiae deletion strains, locus YOR083W, strain WHI5, active compounds read low 0.952 | S. cerevisiae deletion strains, locus YOR106W, strain vam3, active compounds read low 0.97 | S. cerevisiae deletion strains, locus YOR144C, strain elg1, active compounds read low 0.994 | S. cerevisiae deletion strains, locus YOR231W, strain MKK1, active compounds read low 1.03 | S. cerevisiae deletion strains, locus YOR265W, strain rbl2, active compounds read low 0.968 | S. cerevisiae deletion strains, locus YOR290C, strain snf2, active compounds read low 0.882 | S. cerevisiae deletion strains, locus YPL106C, strain sse1, active compounds read low 1.1 | S. cerevisiae deletion strains, locus YPL240C, strain hsp82, active compounds read low 1 | S. cerevisiae deletion strains, locus YPL256C, strain CLN2, active compounds read low 1.01 | S. cerevisiae deletion strains, locus YPR141C, strain kar3, active compounds read low 0.981
active: S. cerevisiae deletion strains, locus YJR066W, strain TOR1, active compounds read low 0.67 | S. cerevisiae deletion strains, locus YJR075W, strain HOC1, active compounds read low 0.66 | S. cerevisiae deletion strains, locus YKR001C, strain vps1, active compounds read low 0.559 | S. cerevisiae deletion strains, locus YLL001W, strain dnm1, active compounds read low 0.428 | S. cerevisiae deletion strains, locus YLR027C, strain aat2, active compounds read low 0.888 | S. cerevisiae deletion strains, locus YLR039C, strain RIC1, active compounds read low 0.426 | S. cerevisiae deletion strains, locus YLR058C, strain SHM2, active compounds read low 0.85 | S. cerevisiae deletion strains, locus YLR102C, strain apc9, active compounds read low 0.0845 | S. cerevisiae deletion strains, locus YLR262C, strain YPT6 (second series), active compounds read low 0.662 | S. cerevisiae deletion strains, locus YLR262C, strain YPT6, active compounds read low 0.523 | S. cerevisiae deletion strains, locus YLR268W, strain sec22, active compounds read low 0.244 | S. cerevisiae deletion strains, locus YLR320W, strain mms22, active compounds read low 0.565 | S. cerevisiae deletion strains, locus YLR330W, strain CHS5, active compounds read low 0.0853 | S. cerevisiae deletion strains, locus YLR342W, strain FKS1 (second series), active compounds read low 0.432 | S. cerevisiae deletion strains, locus YLR370C, strain arc18, active compounds read low 0.85 | S. cerevisiae deletion strains, locus YLR371W, strain rom2, active compounds read low 0.0987 | S. cerevisiae deletion strains, locus YLR418C, strain cdc73, active compounds read low 0.267 | S. cerevisiae deletion strains, locus YML016C, strain PPZ1, active compounds read low 0.17 | S. cerevisiae deletion strains, locus YML032C, strain rad52, active compounds read low 0.748 | S. cerevisiae deletion strains, locus YML124C, strain tub3, active compounds read low 0.552 | S. cerevisiae deletion strains, locus YMR058W, strain fet3, active compounds read low 0.731 | S. cerevisiae deletion strains, locus YMR078C, strain ctf18, active compounds read low 0.138 | S. cerevisiae deletion strains, locus YMR205C, strain PFK2, active compounds read low 0.875 | S. cerevisiae deletion strains, locus YMR223W, strain ubp8, active compounds read low 0.16 | S. cerevisiae deletion strains, locus YNL067W, strain RPL9B, active compounds read low 0.589 | S. cerevisiae deletion strains, locus YNL071W, strain lat1, active compounds read low 0.567 | S. cerevisiae deletion strains, locus YNL153C, strain GIM3, active compounds read low 0.839 | S. cerevisiae deletion strains, locus YNL183C, strain NPR1, active compounds read low 0.435 | S. cerevisiae deletion strains, locus YNL233W, strain BNI4, active compounds read low 0.167 | S. cerevisiae deletion strains, locus YNL248C, strain rpa49, active compounds read low 0.645 | S. cerevisiae deletion strains, locus YNL307C, strain MCK1, active compounds read low 0.0713 | S. cerevisiae deletion strains, locus YNR049C, strain mso1, active compounds read low 0.693 | S. cerevisiae deletion strains, locus YNR052C, strain pop2, active compounds read low 0.864 | S. cerevisiae deletion strains, locus YOL006C, strain TOP1, active compounds read low 0.248 | S. cerevisiae deletion strains, locus YOR001W, strain rrp6, active compounds read low 0.833 | S. cerevisiae deletion strains, locus YOR061W, strain CKA2, active compounds read low 0.691 | S. cerevisiae deletion strains, locus YOR069W, strain VPS5, active compounds read low 0.558 | S. cerevisiae deletion strains, locus YOR136W, strain idh2, active compounds read low 0.0967 | S. cerevisiae deletion strains, locus YOR184W, strain ser1, active compounds read low 0.161 | S. cerevisiae deletion strains, locus YOR270C, strain vph1, active compounds read low 0.275 | S. cerevisiae deletion strains, locus YOR316C, strain cot1, active compounds read low 0.0893 | S. cerevisiae deletion strains, locus YPL051W, strain arl3, active compounds read low 0.894 | S. cerevisiae deletion strains, locus YPL055C, strain LGE1, active compounds read low 0.683 | S. cerevisiae deletion strains, locus YPL078C, strain atp4, active compounds read low 0.507 | S. cerevisiae deletion strains, locus YPL241C, strain CIN2, active compounds read low 0.882 | S. cerevisiae deletion strains, locus YPR119W, strain clb2, active compounds read low 0.0832 | S. cerevisiae deletion strains, locus YPR163C, strain tif3, active compounds read low 0.23 | S. cerevisiae deletion strains, locus YPR167C, strain met16, active compounds read low 0.206 | S. cerevisiae deletion strains, strain wtn01, active compounds read low 0.372 | S. cerevisiae strains, strain wild type, active compounds read low 0.647

From PubChem BioAssay AID1159580 (chemical genetic matrix, 2015)
